Publication PMC5700166

Target: T1, GST-Dm-Relish (Drosophila melanogaster, UniProt Q94527 99-473)
T1 sequence: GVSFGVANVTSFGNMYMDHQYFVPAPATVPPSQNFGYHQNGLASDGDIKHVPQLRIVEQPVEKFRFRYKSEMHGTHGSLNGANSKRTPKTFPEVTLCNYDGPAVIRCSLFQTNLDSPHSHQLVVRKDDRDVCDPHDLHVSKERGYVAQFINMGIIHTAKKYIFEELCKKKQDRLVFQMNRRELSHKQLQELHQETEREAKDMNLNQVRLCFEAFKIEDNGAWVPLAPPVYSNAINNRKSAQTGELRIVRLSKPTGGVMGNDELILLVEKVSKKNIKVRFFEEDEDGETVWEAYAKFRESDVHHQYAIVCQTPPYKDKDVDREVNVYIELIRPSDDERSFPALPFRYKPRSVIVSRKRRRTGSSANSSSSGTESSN
Assay: protein-binding microarray (PBM); PBM: ~300 nM protein, 6 mM HEPES pH 7.8, 80 mM KCl, 0.5 mM EDTA, 0.5 mM EGTA, 6% glycerol, 35 ng/ul poly-dIdC, 1% milk, 1 h, room temperature; Ap Aiptasia and Nv Nematostella (sea anemones) / Co Capsaspora / Aq Amphimedon (sponge) / Dm Drosophila / Hu human; RHD is the Rel homology domain; high values mean tight binding
Conditions: dsDNA, one strand shown

Sequence	binding signal
CCGATTAACATCAAAAGTCCCCGTGATGTTAATCGGGTCTTGATTCGCTTGACGCTGCTG	9.25 z-score
CCGATTAACATCACACTACCCCCTGATGTTAATCGGGTCTTGATTCGCTTGACGCTGCTG	1.77 z-score
CCGATTAACATCAAAGTCTCCCCTGATGTTAATCGGGTCTTGATTCGCTTGACGCTGCTG	1.57 z-score
CCGATTAACATCACCAACCCCCCTGATGTTAATCGGGTCTTGATTCGCTTGACGCTGCTG	5.37 z-score
CCGATTAACATCAGCTAATTCCCTGATGTTAATCGGGTCTTGATTCGCTTGACGCTGCTG	1.18 z-score
CCGATTAACATCAGACTTTTCCCTGATGTTAATCGGGTCTTGATTCGCTTGACGCTGCTG	1.62 z-score
CCGATTAACATCAAAAATCCCAATGATGTTAATCGGGTCTTGATTCGCTTGACGCTGCTG	6.98 z-score
CCGATTAACATCAAATTCCCCCTTGATGTTAATCGGGTCTTGATTCGCTTGACGCTGCTG	8.62 z-score
CCGATTAACATCAAAAAATACCCTGATGTTAATCGGGTCTTGATTCGCTTGACGCTGCTG	8.93 z-score
CCGATTAACATCAAAATACCCCCTGATGTTAATCGGGTCTTGATTCGCTTGACGCTGCTG	7.72 z-score
CCGATTAACATCAGGACCTCCCCTGATGTTAATCGGGTCTTGATTCGCTTGACGCTGCTG	5.19 z-score
CCGATTAACATCAGGGGATTCACTGATGTTAATCGGGTCTTGATTCGCTTGACGCTGCTG	10.3 z-score
CCGATTAACATCAGGGAATGCCCTGATGTTAATCGGGTCTTGATTCGCTTGACGCTGCTG	7.7 z-score
CCGATTAACATCAGAAGATCCCCTGATGTTAATCGGGTCTTGATTCGCTTGACGCTGCTG	7.44 z-score
CCGATTAACATCAGAATTCCCCCTGATGTTAATCGGGTCTTGATTCGCTTGACGCTGCTG	8.22 z-score
CCGATTAACATCAAAAGATCCCCTGATGTTAATCGGGTCTTGATTCGCTTGACGCTGCTG	9.75 z-score
CCGATTAACATCACGGAACCCCCTGATGTTAATCGGGTCTTGATTCGCTTGACGCTGCTG	9.21 z-score
CCGATTAACATCAGGGGGATAAATGATGTTAATCGGGTCTTGATTCGCTTGACGCTGCTG	3.78 z-score
CCGATTAACATCAATCTTTCCCCTGATGTTAATCGGGTCTTGATTCGCTTGACGCTGCTG	3.33 z-score
CCGATTAACATCAAAAGTCCCCTTGATGTTAATCGGGTCTTGATTCGCTTGACGCTGCTG	9.45 z-score

Sequence	binding signal
CCGATTAACATCAAGTCCCCCCATGATGTTAATCGGGTCTTGATTCGCTTGACGCTGCTG	4.21 z-score
CCGATTAACATCAATCACCCCCCTGATGTTAATCGGGTCTTGATTCGCTTGACGCTGCTG	4.64 z-score
CCGATTAACATCAAAGCATCCCCTGATGTTAATCGGGTCTTGATTCGCTTGACGCTGCTG	3.26 z-score
CCGATTAACATCAAGGGGGTACTTGATGTTAATCGGGTCTTGATTCGCTTGACGCTGCTG	2.88 z-score
CCGATTAACATCAGGGGAATCCATGATGTTAATCGGGTCTTGATTCGCTTGACGCTGCTG	9.65 z-score
CCGATTAACATCAAGAATCCCCTTGATGTTAATCGGGTCTTGATTCGCTTGACGCTGCTG	8.39 z-score
CCGATTAACATCAAATATTCCCCTGATGTTAATCGGGTCTTGATTCGCTTGACGCTGCTG	7.22 z-score
CCGATTAACATCAGGGAAAGCACTGATGTTAATCGGGTCTTGATTCGCTTGACGCTGCTG	6.76 z-score
CCGATTAACATCACACATTCCCCTGATGTTAATCGGGTCTTGATTCGCTTGACGCTGCTG	2.91 z-score
CCGATTAACATCACATATTCCCCTGATGTTAATCGGGTCTTGATTCGCTTGACGCTGCTG	4.55 z-score
CCGATTAACATCAAGGATTCCCCTGATGTTAATCGGGTCTTGATTCGCTTGACGCTGCTG	9.55 z-score
CCGATTAACATCAAAAAGACCCCTGATGTTAATCGGGTCTTGATTCGCTTGACGCTGCTG	6.3 z-score
CCGATTAACATCAATTCCCCCCATGATGTTAATCGGGTCTTGATTCGCTTGACGCTGCTG	4.89 z-score
CCGATTAACATCAGGGGAGTACCTGATGTTAATCGGGTCTTGATTCGCTTGACGCTGCTG	7.86 z-score
CCGATTAACATCAGGGGGAAACCTGATGTTAATCGGGTCTTGATTCGCTTGACGCTGCTG	7.54 z-score
CCGATTAACATCAGGACAGCCCCTGATGTTAATCGGGTCTTGATTCGCTTGACGCTGCTG	2.67 z-score
CCGATTAACATCACAAGTTTCCCTGATGTTAATCGGGTCTTGATTCGCTTGACGCTGCTG	2.52 z-score
CCGATTAACATCAGGGAATCTTATGATGTTAATCGGGTCTTGATTCGCTTGACGCTGCTG	2.95 z-score
CCGATTAACATCAGGGGATGTTATGATGTTAATCGGGTCTTGATTCGCTTGACGCTGCTG	5.86 z-score
CCGATTAACATCAAATAAGTCCCTGATGTTAATCGGGTCTTGATTCGCTTGACGCTGCTG	5.96 z-score

Target: T2, GST-Aq-NF-kB (Amphimedon queenslandica, UniProt A9Y5G7 2-389)
T2 sequence: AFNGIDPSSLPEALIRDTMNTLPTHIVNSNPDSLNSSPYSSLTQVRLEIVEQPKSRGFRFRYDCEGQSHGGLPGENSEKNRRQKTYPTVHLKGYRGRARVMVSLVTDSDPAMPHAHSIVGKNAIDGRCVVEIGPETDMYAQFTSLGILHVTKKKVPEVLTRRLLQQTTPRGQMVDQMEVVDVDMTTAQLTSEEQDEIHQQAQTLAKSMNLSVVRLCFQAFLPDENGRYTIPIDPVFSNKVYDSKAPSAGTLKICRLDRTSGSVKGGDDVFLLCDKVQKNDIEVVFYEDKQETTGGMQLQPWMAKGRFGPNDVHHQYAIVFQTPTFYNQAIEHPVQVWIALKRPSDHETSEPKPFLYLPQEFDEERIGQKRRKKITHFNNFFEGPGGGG
Assay: as above
Conditions: dsDNA, one strand shown

Sequence	binding signal
CCGATTAACATCAAAAGTCCCCGTGATGTTAATCGGGTCTTGATTCGCTTGACGCTGCTG	7.44 z-score
CCGATTAACATCACACTACCCCCTGATGTTAATCGGGTCTTGATTCGCTTGACGCTGCTG	2.65 z-score
CCGATTAACATCAAAGTCTCCCCTGATGTTAATCGGGTCTTGATTCGCTTGACGCTGCTG	3.98 z-score
CCGATTAACATCACCAACCCCCCTGATGTTAATCGGGTCTTGATTCGCTTGACGCTGCTG	3.88 z-score
CCGATTAACATCAGCTAATTCCCTGATGTTAATCGGGTCTTGATTCGCTTGACGCTGCTG	3.15 z-score
CCGATTAACATCAGACTTTTCCCTGATGTTAATCGGGTCTTGATTCGCTTGACGCTGCTG	4.8 z-score
CCGATTAACATCAAAAATCCCAATGATGTTAATCGGGTCTTGATTCGCTTGACGCTGCTG	3.37 z-score
CCGATTAACATCAAATTCCCCCTTGATGTTAATCGGGTCTTGATTCGCTTGACGCTGCTG	8.5 z-score
CCGATTAACATCAAAAAATACCCTGATGTTAATCGGGTCTTGATTCGCTTGACGCTGCTG	8.03 z-score
CCGATTAACATCAAAATACCCCCTGATGTTAATCGGGTCTTGATTCGCTTGACGCTGCTG	7.21 z-score
CCGATTAACATCAGGACCTCCCCTGATGTTAATCGGGTCTTGATTCGCTTGACGCTGCTG	6.93 z-score
CCGATTAACATCAGGGGATTCACTGATGTTAATCGGGTCTTGATTCGCTTGACGCTGCTG	6.42 z-score
CCGATTAACATCAGGGAATGCCCTGATGTTAATCGGGTCTTGATTCGCTTGACGCTGCTG	7.91 z-score
CCGATTAACATCAGAAGATCCCCTGATGTTAATCGGGTCTTGATTCGCTTGACGCTGCTG	6.44 z-score
CCGATTAACATCAGAATTCCCCCTGATGTTAATCGGGTCTTGATTCGCTTGACGCTGCTG	8.47 z-score
CCGATTAACATCAAAAGATCCCCTGATGTTAATCGGGTCTTGATTCGCTTGACGCTGCTG	7.5 z-score
CCGATTAACATCACGGAACCCCCTGATGTTAATCGGGTCTTGATTCGCTTGACGCTGCTG	5.54 z-score
CCGATTAACATCAGGGGGATAAATGATGTTAATCGGGTCTTGATTCGCTTGACGCTGCTG	4.4 z-score
CCGATTAACATCAATCTTTCCCCTGATGTTAATCGGGTCTTGATTCGCTTGACGCTGCTG	5.91 z-score
CCGATTAACATCAAAAGTCCCCTTGATGTTAATCGGGTCTTGATTCGCTTGACGCTGCTG	7.89 z-score

Sequence	binding signal
CCGATTAACATCAAGTCCCCCCATGATGTTAATCGGGTCTTGATTCGCTTGACGCTGCTG	4.39 z-score
CCGATTAACATCAATCACCCCCCTGATGTTAATCGGGTCTTGATTCGCTTGACGCTGCTG	5.36 z-score
CCGATTAACATCAAAGCATCCCCTGATGTTAATCGGGTCTTGATTCGCTTGACGCTGCTG	4.15 z-score
CCGATTAACATCAAGGGGGTACTTGATGTTAATCGGGTCTTGATTCGCTTGACGCTGCTG	3.78 z-score
CCGATTAACATCAGGGGAATCCATGATGTTAATCGGGTCTTGATTCGCTTGACGCTGCTG	7 z-score
CCGATTAACATCAAGAATCCCCTTGATGTTAATCGGGTCTTGATTCGCTTGACGCTGCTG	7.11 z-score
CCGATTAACATCAAATATTCCCCTGATGTTAATCGGGTCTTGATTCGCTTGACGCTGCTG	8.12 z-score
CCGATTAACATCAGGGAAAGCACTGATGTTAATCGGGTCTTGATTCGCTTGACGCTGCTG	6.5 z-score
CCGATTAACATCACACATTCCCCTGATGTTAATCGGGTCTTGATTCGCTTGACGCTGCTG	5.41 z-score
CCGATTAACATCACATATTCCCCTGATGTTAATCGGGTCTTGATTCGCTTGACGCTGCTG	6.7 z-score
CCGATTAACATCAAGGATTCCCCTGATGTTAATCGGGTCTTGATTCGCTTGACGCTGCTG	7.75 z-score
CCGATTAACATCAAAAAGACCCCTGATGTTAATCGGGTCTTGATTCGCTTGACGCTGCTG	5.55 z-score
CCGATTAACATCAATTCCCCCCATGATGTTAATCGGGTCTTGATTCGCTTGACGCTGCTG	5.8 z-score
CCGATTAACATCAGGGGAGTACCTGATGTTAATCGGGTCTTGATTCGCTTGACGCTGCTG	7.18 z-score
CCGATTAACATCAGGGGGAAACCTGATGTTAATCGGGTCTTGATTCGCTTGACGCTGCTG	7.94 z-score
CCGATTAACATCAGGACAGCCCCTGATGTTAATCGGGTCTTGATTCGCTTGACGCTGCTG	6.62 z-score
CCGATTAACATCACAAGTTTCCCTGATGTTAATCGGGTCTTGATTCGCTTGACGCTGCTG	5.24 z-score
CCGATTAACATCAGGGAATCTTATGATGTTAATCGGGTCTTGATTCGCTTGACGCTGCTG	5.5 z-score
CCGATTAACATCAGGGGATGTTATGATGTTAATCGGGTCTTGATTCGCTTGACGCTGCTG	5.53 z-score
CCGATTAACATCAAATAAGTCCCTGATGTTAATCGGGTCTTGATTCGCTTGACGCTGCTG	6.24 z-score
